Assay outcomes from PubChem.
CD40 NFkB inh: CD40 pathway inhibition in BL2 cells; BL2 NF-kB luciferase reporter, CD40L-induced, 4 h; inhibition, % at 10 µM; AID 1053188; actives 0.94% (n = 83,000);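 active = mean inhibition of at least 50% with a set share of replicates also reaching that level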
Large screens that a line does not name were inactive; [ ] = another dose, or the depositor's remark. This excerpt belongs to a sample that is enriched for hits.

CC(=NNc1nc2ccccc2s1)c1ccncn1	CD40 NFkB inh 63
O=C1C=CC(=O)N1CCCCCCCCCCN1C(=O)C=CC1=O	CD40 NFkB inh 110
O=C1OC(CN(Cc2ccccc2)Cc2ccccc2)CN1N=Cc1ccc([N+](=O)[O-])o1 (centres undefined)	none
O=C(CCN1CCC(c2ccccc2)C1)c1cccs1 (centres undefined)	none
CCOC(=O)C1=C(C)NC(C)=C(C(=O)OC)C1c1cccc([N+](=O)[O-])c1 (centres undefined)	none
O=S(=O)(CC(CN1CCCC1)N1CCCC1)c1ccc2ccccc2c1 (centres undefined)	CD40 NFkB inh 51.7
O=[N+]([O-])c1cc(S(=O)(=O)N2CCCC2)ccc1OCc1ccccc1	none
CC1CC(Nc2ccccc2)c2ccccc2N1C(=O)c1cccnc1 (centres undefined)	none
Fc1ccc(-c2ccc(C3[C@@H]4CN(Cc5cccc(F)c5)C[C@H]3N4)cc2)cc1 (some centres undefined)	none
N#C[C@@H]1[C@@H](c2ccc(C#Cc3ccccc3F)cc2)[C@H](CO)N1C(=O)C1CC1	none
CN(c1ccccc1)S(=O)(=O)c1cccc(NC(=O)Cn2cnc3ccccc3c2=O)c1	none
CCS(=O)(=O)N1[C@H](CO)[C@H](c2ccc(C#Cc3ccccc3F)cc2)[C@@H]1C#N	none
COc1ccc2oc(C(=O)NCC(c3ccco3)N(C)C)c(C)c2c1 (centres undefined)	none
Cc1cc(C)nc(NC(N)=NC(C)c2ccccc2)n1 (centres undefined)	none
CCc1cnc(N2[C@H](C#N)[C@H](c3ccc(C#Cc4ccccc4F)cc3)[C@H]2CO)s1	CD40 NFkB inh 73[25 µM]
Cc1ccc(C(=O)Nc2nc3ccccc3n2CCN2CCCC2)cc1	none
Cc1ccc(-c2ccc(C3[C@@H]4CN(Cc5ccccc5)C[C@H]3N4)cc2)cc1 (some centres undefined)	none
O=C(COc1cccc(-n2cnnn2)c1)NC1CCCCC1	none
Cc1ccc(NC(=O)C[C@H]2CC[C@H]3[C@@H](COc4ccc(NC(=O)c5ccc(F)cc5)cc4C(=O)N3C)O2)cc1	none
NS(=O)(=O)c1ccc(Sc2nc3ccccc3s2)c([N+](=O)[O-])c1	CD40 NFkB inh 81
O=C(OCC(=O)N1CCCC1=O)c1cc(S(=O)(=O)N2CCOCC2)ccc1F	none
CCCS(=O)(=O)N1CCN(CC2CC=CCC2)CC1 (centres undefined)	none
CCc1nc2ccccc2n1Cc1ccc(OC)c(OC)c1	none
O=C(c1cc(-c2ccncc2)nc2ccccc12)N1CCN(Cc2ccccc2)CC1	none
O=C(N/N=C\c1ccc(OC(=O)c2ccco2)cc1)c1ccc(Cl)cc1	none
c1csc(-c2nnc(NC3CCCCC3)c3ccccc23)c1	none
CCCC(=O)N/C(N)=N/c1nc(C)c2cc(C)ccc2n1	none
Cc1cc(C)nc(NC(N)=NCCc2ccccc2)n1	none
CCOC(=O)c1cn2nc(N3CCCC3)ccc2n1	none
CCS(=O)(=O)NC[C@@H]1[C@@H](c2ccccc2)[C@@H](CO)N1CC1CCCC1	none
c1ccn2cc(-c3ccc4c(c3)OCCO4)nc2c1	CD40 NFkB inh 66.8
N#C[C@H]1[C@H](c2ccccc2-c2ccccc2)[C@H](CO)N1C(=O)NC1CCCC1	none
Cc1cc(Cl)ccc1OCc1nc(-c2ccc(O)cc2)n[nH]1	none
O=C(NCC1COc2ccccc2O1)c1cccc(S(=O)(=O)N2CCN(c3ccccc3)CC2)c1 (centres undefined)	none
C[C@H]1CN([C@@H](C)CO)C(=O)c2ccccc2-c2ccccc2CO[C@@H]1CN(C)Cc1ccccc1C(F)(F)F	CD40 NFkB inh 66[25 µM]
Cc1nonc1C(=O)N/N=C/c1ccc([N+](=O)[O-])o1	none
COc1cccc(/C=N/Nc2ccc(C(=O)O)cc2)c1O	CD40 NFkB inh 96.0
N#CCCN(C(=O)COC(=O)c1cccc(S(=O)(=O)N2CCCCCC2)c1)c1ccc(F)cc1	none
C[C@@H]1CN([C@H](C)CO)C(=O)Cc2cc(NS(=O)(=O)c3ccc(F)cc3)ccc2O[C@@H]1CN(C)Cc1ccc(C(F)(F)F)cc1	none
CC(=O)N(CCC1(C(C)C)CCOC(C)(C)C1)Cc1ccco1 (centres undefined)	none
OC1CC2CCC(C1)N2CCCN1c2ccccc2Sc2ccc(Cl)cc21 (centres undefined)	CD40 NFkB inh 54.1
Cc1nn(C)c2ncc(C(N)=O)c(Oc3cccnc3)c12	none
CC(=O)N1CCN(CC(=O)Nc2cccc(S(=O)(=O)N3CCCCC3)c2)CC1	none
COc1cccc(-c2ccc3c(c2)O[C@@H](CN(C)C(=O)C2CCCCC2)[C@H](C)CN([C@H](C)CO)S3(=O)=O)c1	none
COc1ccc(S(=O)(=O)N(C)C[C@@H]2OCCCC[C@H](C)Oc3ccc(NS(=O)(=O)c4ccc(Cl)cc4)cc3C(=O)N([C@@H](C)CO)C[C@@H]2C)cc1	none
CN(C)C(CNC(=O)c1ccc(S(=O)(=O)Nc2cccc(C(F)(F)F)c2)cc1)c1ccco1 (centres undefined)	none
Cc1cc(NC(c2cccnc2)c2ccc3cccnc3c2O)no1 (centres undefined)	none
OC(COc1ccc2ccccc2c1)CN1CCCC1 (centres undefined)	none
COc1ccc(-c2cc(C(=O)N3CCCC3)no2)cc1OC	none
O=C(Cc1n[nH]c(=O)c2ccccc12)Nc1cccc(S(=O)(=O)N2CCCCCC2)c1	none
Nc1ncnc2c1ncn2CCNCCc1ccccc1	none
N#CC1(NC(=O)Cn2ncc(Cl)c(Cl)c2=O)CCCCC1	CD40 NFkB inh 119
O=C(Nc1ccc(S(=O)(=O)N2CCOCC2)cc1)c1ccc([N+](=O)[O-])s1	none
O=C(N/N=C/c1cccnc1)c1ccc2c(c1)OCO2	none
CN[C@H]1CCc2cc(OC)c(OC)c(OC)c2-c2ccc(OC)c(=O)cc21	none
COCCN(C(=O)c1ccco1)c1nc(-c2ccc(OC)cc2)cs1	none
COC(=O)[C@H](C)NC(=O)Nc1ccc(S(N)(=O)=O)cc1	none
O=C(CNC(=O)c1ccc(Br)cc1)N/N=C/c1ccc[nH]1	none
O=C(c1cccc(F)c1)N1CC[C@@H]2[C@@H](CO)Nc3ccc(-c4ccc(F)cc4)cc3[C@@H]21	none
C[C@H]1CN([C@@H](C)CO)C(=O)c2ccccc2-c2ccccc2CO[C@H]1CN(C)S(=O)(=O)c1cccs1	none
N#C[C@@H]1[C@@H](c2ccc(C#Cc3cccc(F)c3)cc2)[C@@H](CO)N1C(=O)C1CC1	none
COc1ccc(C2CC2/C(C)=N/OC(=O)c2ccc(F)cc2)cc1 (centres undefined)	none
Cc1ccsc1C(=O)OCC(=O)c1cc(C)n(C)c1C	CD40 NFkB inh 62
Cc1noc(C)c1CSCC(=O)N(C)CC(=O)Nc1ccc(Cl)c(Cl)c1	none
O=C(Nc1cccc(S(=O)(=O)N2CCCCC2)c1)c1cccs1	none
COc1ccc(C2CC2/C(C)=N/OC(=O)c2cccs2)cc1 (centres undefined)	none
COc1ccc(-c2cc(C(=O)N3CCCC3)c3ccccc3n2)cc1	none
O=C(C1CCCC1)N1CC(=O)N2[C@@H](CO)[C@@H](c3ccc(C#CCc4ccccc4)cc3)[C@@H]2C1	CD40 NFkB inh 54.7
CCOC(=O)c1c(-c2ccc(C)o2)csc1NC(=O)CN1CCN(CC)CC1	none
COc1cccc(Nc2nc(C(N)COCc3ccccc3)cs2)n1 (centres undefined)	none
C(=Cc1c[nH]c2ccccc12)c1nccc2ccccc12	CD40 NFkB inh 62
COCc1cc(CN2CCCC2)c(O)c2ncccc12	none
C1CCC(C(CC2CCCCN2)C2CCCCC2)CC1 (centres undefined)	CD40 NFkB inh 78
CC(=O)NCCc1ccc(C(=O)COC(=O)c2ccco2)cc1	none
COc1ccc(NC(=O)c2ccccc2NC(=O)c2ccco2)cc1	none
Cc1c(C)n(CCN(C)C)c2ncnc(NCc3ccccc3)c12	none
C[C@@H]1CN([C@H](C)CO)C(=O)c2cc(NC(=O)Nc3ccc(C(F)(F)F)cc3)ccc2O[C@@H](C)CCCCO[C@@H]1CN(C)CC1CCCCC1	none
O=C(NC1CC1)c1cccc(NC(=O)c2cn3ccccc3n2)c1	none
CCCNC(=O)N1[C@@H](C#N)[C@@H](c2ccc(C3=CCCCC3)cc2)[C@@H]1CO	none
CSc1nsc(NC(=O)Cc2ccccc2)n1	none
CC(C)(C)c1cc(CN(CCO)CCO)cc(C(C)(C)C)c1O	none
Cc1nc2ccccn2c(=O)c1CCN1CCC(C(=O)c2ccc(F)cc2)CC1	none
Clc1ccc(C[n+]2cc(-c3ccccc3)n3c2CCCCC3)c(Cl)c1	CD40 NFkB inh 65
